Source: PubChem BioAssay (NCI)
The panel holds about 79,000 compounds, 15% with a hit somewhere; the sample as a whole holds those more often. Unmarked numbers belong to inactive results. Activity calls are given as the source filed them. Cut-off read from the data, not from the text of the source: active = growth inhibition above about 70%; inactive = the rest.

Assays:
[1] = NCI Yeast Anticancer Drug Screen. Data for the rad52 strain (AID 147);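 note: 0% = growth of vehicle-treated control cultures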; details: S. cerevisiae rad52 mutant growth inhibition, active compounds read high
How it was run: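 Read-out: growth inhibition versus vehicle-treated controls. Cells were a DNA repair-deficient yeast strain treated with compounds.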

[2] = NCI Yeast Anticancer Drug Screen. Data for the wt1 strain (AID 149);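 note: 0% = growth of vehicle-treated wt1 cultures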; details: S. cerevisiae wt1 strain (SPY 50644) growth inhibition, active compounds read high
How it was run: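 Using yeast strain wt1, compound-induced growth inhibition was determined against vehicle-treated cultures.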

[3] = NCI Yeast Anticancer Drug Screen. Data for the rad50EPP+ strain (AID 151);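 note: 0% = growth of vehicle-treated control cultures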; details: S. cerevisiae rad50 mutant strain, active compounds read high
How it was run: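 Growth inhibition read against vehicle controls in rad50EPP+ yeast, a strain altered in DNA damage repair, after compound exposure.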

[4] = NCI Yeast Anticancer Drug Screen. Data for the mgt1 strain (AID 153); details: S. cerevisiae mgt1 mutant growth inhibition, active compounds read high
How it was run: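 mgt1 yeast grown with test compound; read-out is growth inhibition versus vehicle-treated cultures.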

[5] = NCI Yeast Anticancer Drug Screen. Data for the rad50 strain (AID 155);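 note: 0% = growth of vehicle-only cultures of the same strain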; details: S. cerevisiae rad50 strain growth inhibition, active compounds read high
How it was run: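 Relative growth inhibition (compound vs vehicle) was measured in yeast with a defined repair-gene alteration.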

[6] = NCI Yeast Anticancer Drug Screen. Data for the mec2-1 strain (AID 157); details: S. cerevisiae mec2-1 strain, active compounds read high
How it was run: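 Yeast mec2-1 mutant treated with compound. Readout: growth inhibition vs vehicle controls.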

[7] = NCI Yeast Anticancer Drug Screen. Data for the rad14 strain (AID 159);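 note: 0% = growth of vehicle-treated control cultures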; details: S. cerevisiae rad14 strain growth inhibition, active compounds read high
How it was run: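 Screen for anticancer potential: a yeast strain altered in DNA damage repair is grown with compound, and reduced growth is quantified against vehicle controls.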

[8] = NCI Yeast Anticancer Drug Screen. Data for the sgs1 mgt1 strain (AID 161);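 note: 0% = growth of cultures given vehicle only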; details: S. cerevisiae sgs1 mgt1 strain, active compounds read high
How it was run: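 Read-out: growth inhibition vs vehicle controls. Cells: mutant yeast strain deficient in DNA damage repair.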

[9] = NCI Yeast Anticancer Drug Screen. Data for the CLN2oe strain (AID 163);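 note: 0% = growth of vehicle-only control cultures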; details: S. cerevisiae CLN2oe strain, active compounds read high
How it was run: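 Read-out: yeast growth inhibition, expressed relative to vehicle-only controls. The strain bears an engineered cell-cycle alteration.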

[10] = NCI Yeast Anticancer Drug Screen. Data for the cln2 rad14 strain (AID 165);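 note: 0% = growth equal to vehicle treated cultures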; details: S. cerevisiae cln2 rad14 strain, active compounds read high
How it was run: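 cln2 rad14 yeast strain; compound exposure; growth inhibition read vs vehicle controls.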

[11] = NCI Yeast Anticancer Drug Screen. Data for the bub3 strain (AID 167); details: S. cerevisiae bub3 mutant strain, active compounds read high
How it was run: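 Screening used yeast with an engineered genetic alteration affecting cell cycle control. Compound-exposed cultures were compared with vehicle cultures, and reduced growth was taken as inhibition.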

[12] = NCI Yeast Anticancer Drug Screen. Data for the wt2 strain (AID 169);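 note: 0% = growth of vehicle-treated yeast cultures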; details: S. cerevisiae wt2 strain growth inhibition, active compounds read high
How it was run: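 Read-out: growth inhibition versus vehicle-treated control cultures after compound exposure of the yeast strain.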

[13] = NCI Yeast Anticancer Drug Screen. Data for the mlh1 strain (AID 171);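 note: 0% = growth of vehicle-treated control cultures of the same strain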; details: S. cerevisiae mlh1 strain growth inhibition, active compounds read high
How it was run: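 Read-out: growth inhibition versus vehicle controls. Strain: engineered yeast with a defined DNA repair or cell cycle defect, compound-treated.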

[14] = NCI Yeast Anticancer Drug Screen. Data for the sgs1 strain (AID 173);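 note: 0% = growth of vehicle-only control cultures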; details: S. cerevisiae sgs1 mutant, active compounds read high
How it was run: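 Read-out: yeast growth inhibition relative to vehicle controls, following compound exposure of a strain with a defined DNA repair/cell cycle alteration.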

[15] = NCI Yeast Anticancer Drug Screen. Data for the mlh1 rad18 strain (AID 175); details: S. cerevisiae mlh1 rad18 strain growth inhibition, active compounds read high
How it was run: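 Yeast w/ defined DNA-repair lesions; compound exposure; growth vs vehicle controls → % inhibition.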

[16] = NCI Yeast Anticancer Drug Screen. Data for the rad18 strain (AID 177); details: S. cerevisiae rad18 mutant growth inhibition, active compounds read high
How it was run: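 Readout: growth inhibition vs vehicle controls. Cells: genetically altered yeast strain, DNA repair defect.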

[17] = at 5.0 µM (retest, dose inferred, filed as 0.5)
[18] = at 50.0 µM (retest, dose inferred, filed as 5.0)

## CC(C)(Br)C(=O)/C=C/c1ccccc1
[1]; at 1.2 µM
  growth inhibition: 8%
[1]; at 3.7 µM
  growth inhibition: 21%
[1]; at 11.0 µM
  growth inhibition: 47%
[1]; at 33.0 µM
  growth inhibition: 73% (active)
[1]; at 100.0 µM
  growth inhibition: 91% (active)
[2]; at 1.2 µM
  growth inhibition: 3%
[2]; at 3.7 µM
  growth inhibition: 9%
[2]; at 11.0 µM
  growth inhibition: 9%
[2]; at 33.0 µM
  growth inhibition: 10%
[2]; at 100.0 µM
  growth inhibition: 17%
[3]; at 1.2 µM
  growth inhibition: 21%
[3]; at 3.7 µM
  growth inhibition: 51%
[3]; at 11.0 µM
  growth inhibition: 76% (active)
[3]; at 33.0 µM
  growth inhibition: 88% (active)
[3]; at 100.0 µM
  growth inhibition: 95% (active)
[4]; at 1.2 µM
  growth inhibition: -2%
[4]; at 3.7 µM
  growth inhibition: -1%
[4]; at 11.0 µM
  growth inhibition: 4%
[4]; at 33.0 µM
  growth inhibition: 7%
[4]; at 100.0 µM
  growth inhibition: 15%
[5]; at 1.2 µM
  growth inhibition: 6%
[5]; at 3.7 µM
  growth inhibition: 11%
[5]; [17]
  growth inhibition: 15%
[5]; at 11.0 µM
  growth inhibition: 26%
[5]; at 33.0 µM
  growth inhibition: 34%
[5]; [18]
  growth inhibition: 93% (active)
[5]; at 50.0 µM
  growth inhibition: 88.3% (active)
[5]; at 100.0 µM
  growth inhibition: 60%
[6]; at 1.2 µM
  growth inhibition: 5%
[6]; at 3.7 µM
  growth inhibition: 7%
[6]; [17]
  growth inhibition: -14%
[6]; at 11.0 µM
  growth inhibition: 17%
[6]; at 33.0 µM
  growth inhibition: 28%
[6]; [18]
  growth inhibition: 89% (active)
[6]; at 50.0 µM
  growth inhibition: 95.7% (active)
[6]; at 100.0 µM
  growth inhibition: 48%
[7]; at 1.2 µM
  growth inhibition: 6%
[7]; at 3.7 µM
  growth inhibition: 14%
[7]; at 11.0 µM
  growth inhibition: 27%
[7]; at 33.0 µM
  growth inhibition: 59%
[7]; at 100.0 µM
  growth inhibition: 97% (active)
[8]; [17]
  growth inhibition: 68%
[8]; [18]
  growth inhibition: 92% (active)
[8]; at 50.0 µM
  growth inhibition: 91.3% (active)
[9]; at 1.2 µM
  growth inhibition: -4%
[9]; at 3.7 µM
  growth inhibition: -3%
[9]; at 11.0 µM
  growth inhibition: -5%
[9]; at 33.0 µM
  growth inhibition: 4%
[9]; at 100.0 µM
  growth inhibition: 19%
[10]; [17]
  growth inhibition: 3%
[10]; [18]
  growth inhibition: 87% (active)
[10]; at 50.0 µM
  growth inhibition: 97.2% (active)
[11]; at 1.2 µM
  growth inhibition: -3%
[11]; at 3.7 µM
  growth inhibition: -7%
[11]; [17]
  growth inhibition: -16%
[11]; at 11.0 µM
  growth inhibition: -7%
[11]; at 33.0 µM
  growth inhibition: -2%
[11]; [18]
  growth inhibition: 63%
[11]; at 50.0 µM
  growth inhibition: 22.1%
[11]; at 100.0 µM
  growth inhibition: 7%
[12]; at 1.2 µM
  growth inhibition: 0%
[12]; at 3.7 µM
  growth inhibition: 3%
[12]; at 11.0 µM
  growth inhibition: 6%
[12]; at 33.0 µM
  growth inhibition: 10%
[12]; at 100.0 µM
  growth inhibition: 18%
[13]; at 1.2 µM
  growth inhibition: 0%
[13]; at 3.7 µM
  growth inhibition: 4%
[13]; at 11.0 µM
  growth inhibition: 10%
[13]; at 33.0 µM
  growth inhibition: 15%
[13]; at 100.0 µM
  growth inhibition: 27%
[14]; at 1.2 µM
  growth inhibition: 24%
[14]; at 3.7 µM
  growth inhibition: 50%
[14]; at 11.0 µM
  growth inhibition: 66%
[14]; at 33.0 µM
  growth inhibition: 70% (active)
[14]; at 100.0 µM
  growth inhibition: 80% (active)
[15]; [17]
  growth inhibition: 74% (active)
[15]; [18]
  growth inhibition: 95% (active)
[15]; at 50.0 µM
  growth inhibition: 71.9% (active)
[16]; at 1.2 µM
  growth inhibition: 94% (active)
[16]; at 3.7 µM
  growth inhibition: 95% (active)
[16]; at 11.0 µM
  growth inhibition: 96% (active)
[16]; at 33.0 µM
  growth inhibition: 96% (active)
[16]; at 100.0 µM
  growth inhibition: 97% (active)
